Only a sample is shown. No count for the full screen is at hand. Values without a mark were called inactive.

By apparent Kd is commonly meant a dissociation constant that holds for the conditions of the assay.

The labels stand for the following.
B1: il2ra_site1_1z92_sap_15_mot_HHH_b2_05498_000000253_0001_19_35_H_._HHH_b1_00069_0001_0001500068_0000001_0_0001_af2pred_0001_af2pred_1 (protein)
chain: SEEEEHIRELIEQIPDPELAEAIKKDFEQALERGIPPERVVRALLRAARLDGDPHAEELLEKALR
B2: il2ra_site1_2b5i_sap_11_mot_HHH_b1_06900_af2_000000048_0001_21_36_H_._a1725d017d863e7f4c76c21e96fab134_0001_1_af2_0001_0000100009_0000001_0_0001_af2pred_0001_af … (protein)
chain: SSSSSTLAQKAAELLEEANEADRNGDPEEARKLLEEAEKIAEEAGSKSLLRSIRVALEQLSSSSS
B3: il2ra_site1_1z92_sap_14_mot_HHH_b1_05862_af2_000000270_0001_22_38_H_._HHH_b1_06212_0001_0000200007_0000001_0_0001_af2pred_0001_af2pred_1 (protein)
chain: SSSSSDLEELIEEIARELAEENNDEDLREELEKAAERLKKLGTSHERARKILEKLVKAARSSSSS
B4: il2ra_site2_3nfp_normal_mot_HHH_b2_07840_000000026_0001_18_34_H_._HHH_b1_00954_0001_0000200021_0000001_0 (protein)
chain: SSSSDLEERLRELLEELEELVKEGDEERFREVAREVIQLVYENNDHEAFAKLADLLYLIESSSSS
B5: il2ra_site1_1z92_normal_mot_c9a8daa1dfea21d1414aecde54be4f54_0001_1_af2_000000024_0001_32_46_H_._15f70e71ac3214bf43105af5abf4654e_0001_1_af2_0001_0000300029_000 … (protein)
chain: DEEAARKDLEFALKQGIPPRSVVRAVLLALEHELGDPEEALEVIERAIKLLNDPELEEVVEKLKP
B6: il2ra_site1_2b5i_sap_21_mot_HHH_b2_08159_000000245_0001_1_21_H_._8ad9ac091cb40d3f9ee7ab2e9a3a3379_0001_0001_0000400039_0000001_0_0001_af2pred_0001_af2pred_1 (protein)
chain: SSSSSELLEEAFELLEEADELAKKGNDEEAEKVLREAEELLEKAGNPSLLRLVRAALRLTSSSSS
B7: il2ra_site2_3nfp_normal_mot_HHH_b1_05627_af2_000000038_0001_43_56_H_._HHH_b1_05526_af2_0001_0000100005_0000001_0 (protein)
chain: SSSSDKAEEYVRAAMEAARYALEDGNPEVARRSLELARQLAESLGNEELREEVEELLQELSSSSS
B8: il2ra_site2_2erj_sap_21_mot_HHH_b1_00069_af2_000000103_0001_1_18_H_._HHH_b1_05528_af2_0001_0000500009_0000001_0_0001_af2pred_0001_af2pred (protein)
chain: SSSSDEIRRLYELAEELDKLLLEGDEEKVEELLEELEQLARETNTPSAEKVVRAIEKSLESSSSS
B9: il2ra_site1_2b5i_sap_8_mot_HHH_b2_04131_000000150_0001_1_16_H_._HHH_b2_06569_af2_0001_0000100002_0000001_0_0001_af2pred_dldesign_0_af2pred (protein)
chain: SSSSSSAEEFVNEAIEKAKELKAAGRPDEARRLLKLALKRARKANDADLVARVEALLAELSSSSS
B10: il2ra_site1_1z92_normal_mot_6c2800a769814540b5b47941e710ff28_0001_af2_000000005_0001_35_49_H_._6228ca5b8b091676f337a4c0a06dbe92_0001_0003_0000300038_0000001_0 (protein)
chain: DEFLIEQLLRKIEAGNEESAERIIERLLKNAGIPPEEVERIVEELLKLLKDGDPEEARKLLREAP
B11: il2ra_site2_2erj_sap_28_mot_3b06bd03f1c6bceadc68eab912867b79_0001_000000296_0001_36_50_H_._HHH_b2_07644_af2_0001_0000200004_0000001_0_0001 (protein)
chain: SSSSSDELKRAYELANALMHLVARNDREEFERISEEFEEIVEKLDSRTAREILESLERLISSSSS
B12: il2ra_site2_2erj_sap_26_mot_6c2800a769814540b5b47941e710ff28_0001_000000197_0001_35_49_H_._HHH_b2_05475_0001_0000200011_0000001_0_0001_af2pred_0001_af2pred (protein)
chain: DDEEYIEMWVELAAKRLGVPSVEVETRNGTLHVTVNGTDEAARRVLLAAELAAKAAGLPFETTEE
B13: il2ra_site1_3nfp_sap_15_mot_HHH_b1_05868_af2_000000129_0001_1_19_H_._HHH_b1_04163_af2_0001_0000300017_0000001_0_0001_af2pred_0001_af2pred (protein)
chain: SSSSSWREKAMEAILRAAELANDEELREELEKLLEKLREEGDPRALREAVKLLKEAAKRLSSSSS
B14: il2ra_site2_3nfp_sap_32_mot_HHH_b1_00050_000000292_0001_22_38_H_._HHH_b2_06764_0001_0000600039_0000001_0_0001 (protein)
chain: SSSSDESEEYFEAAFELVRLALEAGDPEAARRLLEMLELVAESQNDPELQRLVEELEEELSSSSS
B15: il2ra_site1_3nfp_sap_18_mot_ems_3hM_2054_af2_000000130_0001_3_20_H_._HHH_b2_07863_0001_0000600021_0000001_0_0001 (protein)
chain: SRILERFVKIARKRGNPEFARVVEILLEVLEQDPRLKRAIDKILFELVSGKLPPEEAEELAKELK
B16: il2ra_site2_3nfp_normal_mot_HHH_b2_05513_000000198_0001_20_37_H_._52c50354b804bec8c3157ba16786ada3_0001_0001_0001000025_0000001_0_af2pred_0001_1_af2pred_swapped (protein)
chain: DDLEERLRRSAELAGDPHDAVVFFIAFLEYELGDPEEAIELALEVAEELGDPELERIIRELRKLP
B17: il2ra_site2_3nfp_normal_mot_HHH_b1_00239_000000199_0001_23_39_H_._HHH_b2_02904_0001_0000200025_0000001_0 (protein)
chain: SSSSNEEILREAAELLLELLEERGDEEELRELEELLEELKRHGDPELQLELYAVLARIYSSSSSS
B18: il2ra_site1_2b5i_normal_mot_3116615af0ee64d731c1c85d8523bf51_0001_000000216_0001_15_32_H_._HHH_b1_07838_af2_0001_0000100001_0000001_0_af2pred_dldesign_0_af2pred (protein)
chain: SSSSSALEKEVEETLAKADELKAAGKRREALEALEKIHKKLSAADAEDLQEKVEKKAKELSSSSS
B19: il2ra_site1_3nfp_normal_mot_eb5a5eebac1e5153f932cc6c3f4b2787_0001_af2_000000065_0001_18_33_H_._HHH_b2_04044_0002_0000100009_0000001_0 (protein)
chain: SSSSSDEEIRERVEELLEEAKHIPDYREASRLVEEAYRLAAELGDPELSELIYRVMREIVSSSSS
B20: il2ra_site1_3nfp_sap_21_mot_HHH_b2_02066_af2_000000034_0001_1_16_H_._c2845cfc7c062bbeb7cd94dd36b2ebbf_0001_af2_0001_0000100001_0000001_0_0001_af2pred_0001_af2pr … (protein)
chain: SSSEEELQELFKLALELHKKLTNPEARQVVIHAMALVARATRTKDPELERRAREAIEEAEELDSS
B21: il2ra_site2_2erj_normal_mot_HHH_b2_06726_000000006_0001_1_16_H_._HHH_b1_04199_0001_0000300043_0000001_1_af2pred_0001_af2pred (protein)
chain: SSSSSSEYREEIEELIEEARRVDEEEAVALLAEAAFLAVRNKDEEIFREVAELSLELYRRSSSSS
B22: il2ra_site2_3nfp_sap_23_mot_347257a5708f0dc4a322ca97a98db719_0001_1_af2_000000210_0001_36_49_H_._796cb09f51c241c629a2416424e53d75_0001_0001_0000100001_0000001_0 … (protein)
chain: SSSSDKEEERVEELLEELKRLIEEGDEEKARRAFAEAAHLIFELNDSELFARLAELALELWSSSS
B23: il2ra_site1_3nfp_sap_17_mot_HHH_b1_01159_af2_000000107_0001_1_20_H_._HHH_b1_00510_0001_0000100012_0000001_0_0001 (protein)
chain: DEEEIRREIEELLEEDPQEAMQFAMKLAHEAMRNNDPELLRVVLEALLKVTGDPSVKKLLEVARR
B24: il2ra_site1_1z92_normal_mot_HHH_b1_03515_000000289_0001_1_19_H_._HHH_b2_04566_af2_0001_0000100001_0000001_0 (protein)
chain: SSSDEEQARRSLERLVEDAVKLAGLSEEQKEKLEELVEELIERGVDFLEAIKLIDELARELSSSS
B25: il2ra_site1_2b5i_sap_13_mot_HHH_b2_07160_000000135_0001_1_14_H_._HHH_b1_04051_0001_0000500030_0000001_1_0001_af2pred_dldesign_0_af2pred (protein)
chain: SSSSSLGRRRRELLERADKAFKAEDYELLKELLKEVKELVEKTKRKSDKAILKLIEEALEESSSS
B26: il2ra_site2_2erj_sap_21_mot_6ec3e94b46d95805cdcdc10c0c108f03_0001_af2_000000040_0001_36_50_H_._HHH_b2_04396_0001_0000200006_0000001_0_0001 (protein)
chain: SSSSSEWEEAARLSVLLLEAARKNDEELLEELRREAEELIKEIKNPAARRYLEFALRDVERSSSS
B27: il2ra_site1_1z92_sap_19_mot_HHH_b2_03511_af2_000000113_0001_41_54_H_._HHH_b2_01993_af2_0001_0000400041_0000001_0_0001 (protein)
chain: DEAEEVIERAIEAVERGDPEEVRRLLEKLIEHTGDPALRFLLEVLERKLEAGNYKAARAILEKSR
B28: il2ra_site2_3nfp_normal_mot_HHH_b2_04451_000000238_0001_21_37_H_._HHH_b1_08573_0001_0000400020_0000001_0 (protein)
chain: SSSDEEERIEELIELVEELIKEGDRTEALQVLLEASELAAKLGDEELARILLELFLLLQEKSSSS

The target in the experiment is il2ra, P01589. Nature of the experiment: yeast display titration.
Sequence of il2ra, P01589 (P01589 whole entry): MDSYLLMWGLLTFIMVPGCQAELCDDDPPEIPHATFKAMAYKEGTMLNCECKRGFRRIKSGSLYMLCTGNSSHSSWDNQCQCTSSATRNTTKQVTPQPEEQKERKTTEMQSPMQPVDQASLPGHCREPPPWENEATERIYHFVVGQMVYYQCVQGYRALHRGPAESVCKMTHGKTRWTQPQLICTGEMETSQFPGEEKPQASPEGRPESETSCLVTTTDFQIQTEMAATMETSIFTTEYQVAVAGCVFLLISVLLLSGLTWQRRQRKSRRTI
For B1, the “apparent Kd” value is “no binding seen”. Under B2 stands “no binding seen”. Then B3, with “no binding seen”; and B4, with “no binding seen”. Under B5 stands “no binding seen”; under B6, “no binding seen”; under B7, “no binding seen”. In the case of B8, the “apparent Kd” value was “no binding seen”. Under B9 stands “no binding seen”.

B10: the “apparent Kd” value was “no binding seen”.

For the molecule B11, the “apparent Kd” value was “no binding seen”. Then B12, with “no binding seen”. Then B13, with “no binding seen”; and B14, with “no binding seen”. In the case of B15, the “apparent Kd” value was “no binding seen”. Consider B16, for which the “apparent Kd” value is “no binding seen”. Under B17 stands “no binding seen”; under B18, “no binding seen”; under B19, “no binding seen”. As for B20, the “apparent Kd” value is “no binding seen”. B21: the “apparent Kd” value is “no binding seen”. Regarding B22, the “apparent Kd” value is “no binding seen”. Under B23 stands “no binding seen”. Under B24 stands “no binding seen”; under B25, more than 487 nM; under B26, “no binding seen”. Then B27, with “no binding seen”; and B28, with “no binding seen”.

Source of the values: article PMC10163288.
